Assay results as given in PubChem BioAssay (EPA / NIEHS).
Values joined by “and” are separate entries in the source; they are usually repeats but may differ in a detail not shown here. Equal entries are not always repeated. Results filed as inconclusive are left out. Some structures have more than one record in an assay (separate samples or runs), and their calls can disagree. Active and inactive are the calls of the source. The calls were made as follows: active = hit-call score of the fitted dose curve at least 0.9, where 1 is the maximum; inconclusive = response in the unintended direction; inactive = score below 0.9.

Test: TOX21_p53_BLA_p4_viability: Viability Assessment in the Tox21 HCT-116 p53 Agonism Beta-lactamase Assay, Phase 4 (AID 2283597);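 also: hits lower the luminescence signal meaning cytotoxicity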
Excerpt: TOX21_p53_BLA_p4 is a cell-based, single-readout assay that uses HCT116, a human intestinal cell line, […] in a 1536-well plate.TOX21_p53_BLA_p4_viability is an assay readout measuring cellular ATP content and detected with CellTiter-Glo Luciferase-coupled ATP quantitation.TOX21_p53_BLA_p4_viability used a type of viability reporter where loss-of-signal activity can be used to understand changes in the cell viability. Furthermore, this assay endpoint can be referred to as a secondary readout, because this assay has produced multiple assay endpoints where this one serves a viability function. To generalize the intended target to other relatable targets, this assay endpoint is annotated to the cell cycle intended target family, where the subfamily is cytotoxicity.
Thawing Method: Place 14 mL of pre-warmed thaw medium into a 15 mL of conical tub. Remove the vial of cells to be thawed from liquid nitrogen and thaw rapidly by placing at 37C in a water bath with gentle agitation for 1-2 minutes. Decontaminate the vial by wiping with 70% ethanol before opening in a biological safety cabinet. Transfer the vial contents drop-wise into 14 mL of thaw medium in a sterile 15-mL conical tub. Centrifuge cells at 900 rpm for 4 minutes and resuspend in thaw medium. Transfer contents to the T75 tissue culture flask containing Thaw Medium and place flask in a humidified 37C/5% CO2 incubator. Switch to growth medium at first passage.Propagation Method: Aspirate medium, rinse once in DPBS, add 0.25% Trypsin/EDTA and swirl to coat the cell evenly. Add an equal volume of Growth Medium to inactivate Trypsin after 2-3 minutes incubation at 37C. Centrifuge cells at 900 rpm for 4 minutes and resuspend in growth medium. Cell should be passage or fed at least twice a week.Assay Protocol: Harvest cells from culture in growth medium and resuspend in assay medium. 2.2 Dispense 4000 cells/5 uL/well into 1536-well black/clear bottom plates using a Multidrop dispenser. After the cells were incubated at 37C for 5 hours, 23 nL of compounds dissolved in DMSO were transferred to the assay plate by a PinTool resulting in a 217-fold dilution. Incubate the plates for 16 hours at 37C, 5% CO2. Add 1 uL of 6X LiveBLAzer FRET B/G (CCF4-AM) Substrate Mixture to each well using a BioRAPTR dispenser and incubate the plates at room temperature for 2 hours. Measure fluorescence intensity at 460 and 530 nm emission and 405 nm excitation by an Envision detector. Data is expressed as the ratio of 460nm/530nm emissions. Add 4 uL of Cell-titer Glo to each well using BioRAPTR and incubate the plates at room temperature for […]. For cell viability readout that measures cytotoxicity, 4 ul/well of CellTiter-Glo reagent was added into the assay plates using a Flying Reagent Dispenser. After 30 min incubation at room temperature, the luminescence intensity in the plates was measured using a ViewLux plate reader.
For `CC(=O)O[C@]1(C(C)=O)CC[C@H]2[C@@H]3C[C@H](C)C4=CC(=O)CC[C@]4(C)[C@H]3CC[C@@]21C`, the outcome was “inactive”.
In the case of `c1cc(C(c2ccc(OCC3CO3)cc2)c2ccc(OCC3CO3)cc2)ccc1OCC1CO1` (stereo not given), the outcome is reported as “inactive”.
With `CC(C)[C@@H]1CC[C@@H](C)CC1=O` the outcome was “inactive”.
In the case of `CN(C)C(=N)N=C(N)N`, the outcome is reported as “inactive”.
With `CNC[C@H](O)c1cccc(O)c1` the outcome was “inactive”.
For `Nc1cc([N+](=O)[O-])ccc1O`, the outcome was “inactive”.
With `CC[Si](OC(C)=O)(OC(C)=O)OC(C)=O` the outcome was “inactive”.
For `O=C(O)CCCCCCCC(=O)O`, the outcome was “inactive”.
In the case of `CCN(CC)c1ccc(C(=C2C=CC(=[N+](CC)CC)C=C2)c2ccc(S(=O)(=O)O)cc2S(=O)(=O)[O-])cc1`, the AC50 is reported as 46.1 µM (active).
In the case of `Fc1c(F)c(F)c(Br)c(F)c1F`, the outcome is reported as “inactive”.
With `CCC(=O)OCc1ccccc1` the outcome was “inactive”.
In the case of `Cc1ccc(C(=O)c2cc(O)c(O)c([N+](=O)[O-])c2)cc1`, the outcome is reported as “inactive” and the AC50 is reported as 46.1 µM (active).
For `CC(=O)[C@H]1CC[C@H]2[C@@H]3CC=C4C[C@@H](O)CC[C@]4(C)[C@H]3CC[C@]12C`, the outcome was “inactive”.
With `O=C(O)CN(CCN(CC(=O)O)CC(=O)O)CCN(CC(=O)O)CC(=O)O` the outcome was “inactive”.
In the case of `CC1(C)[C@H]2CC[C@]1(C)[C@H](O)C2`, the outcome is reported as “inactive”.
For `CCCCCCCCCOC(C)=O`, the outcome was “inactive”.
For `COC(C(=O)O)c1ccccc1` (stereo not given), the outcome was “inactive”.
In the case of `Cc1ccc(C=O)s1`, the outcome is reported as “inactive”.
With `O=C(O)CCSCCC(=O)O` the outcome was “inactive”.
With `OCCOCCOCCOCCO` the outcome was “inactive”.
In the case of `CCCCCCCCCCCCCCCC(=O)O`, the outcome is reported as “inactive”.
In the case of `O=C(O)C[C@H](O)C[C@H](O)/C=C/c1c(C2CC2)nc2ccccc2c1-c1ccc(F)cc1`, the outcome is reported as “inactive”.
For `CCCCCCCCCCCCN`, the AC50 was 62.2 µM (active).
In the case of `CCCCOCCOCCSC#N`, the outcome is reported as “inactive”.
For `NCCOCCO`, the outcome was “inactive”.
For `O=C(O)c1cccc([N+](=O)[O-])c1`, the outcome was “inactive”.
With `CC(C)(C)NC(N)=O` the outcome was “inactive”.
In the case of `CCCC/C=C\CCCCCCCCCC=O`, the outcome is reported as “inactive”.
With `O=C1OC2(c3cc(Br)c(O)c(Br)c3Oc3c2cc(Br)c(O)c3Br)c2c(Cl)c(Cl)c(Cl)c(Cl)c21` the AC50 was 50.2 µM (active) and 23.6 µM (active).
With `NC(=O)NC1NC(=O)NC1=O` (stereo not given) the outcome was “inactive”.
With `CC(=O)C(C)=O` the outcome was “inactive”.
In the case of `CO[Si](C)(OC)c1ccccc1`, the outcome is reported as “inactive”.
With `CO[Si](CCCn1c(=O)n(CCC[Si](OC)(OC)OC)c(=O)n(CCC[Si](OC)(OC)OC)c1=O)(OC)OC` the outcome was “inactive”.
In the case of `CC1=CCC(O)(C(C)C)CC1` (stereo not given), the outcome is reported as “inactive”.
With `CCN(CC)c1ccc2c(-c3ccccc3C(=O)O)c3ccc(=[N+](CC)CC)cc-3oc2c1` the outcome was “inactive”.
With `O=C(O)c1ccc([N+](=O)[O-])cc1` the outcome was “inactive”.
In the case of `CCCCC(CC)COCCC#N` (stereo not given), the outcome is reported as “inactive”.
With `O=C1CCc2ccccc2O1` the outcome was “inactive”.
In the case of `O=C(O)COCCN1CCN(C(c2ccccc2)c2ccc(Cl)cc2)CC1` (stereo not given), the outcome is reported as “inactive”.
